Screening results from PubChem.
GPR151 activ: human GPR151 activation; 650,000 compounds, 1% hits; activation, % at 11.2 µM; AID 1508602; PathHunter beta-arrestin GPR151 cells, luminescence; in the data active = activation above about 4.9%;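 also: 0% = median of compound wells and 100% = cells with positive control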
TEAD-YAP block: TEAD-YAP interaction inhibition. HEK-TIYL cells, TEAD-Gal4/YAP UAS-luciferase luminescence. inhibition, % at 9.12 µM. 640,000 compounds, 1.4% hits; in the data active = inhibition above about 32%;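 also: 0% = median of test compound wells and 100% = reference inhibitor wells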
MITF primary: human MITF inhibition, primary screen | O75030 | AlphaScreen MITF homodimerization, bead proximity signal | inhibition, % at 2.6 µM | 650,000 compounds, 0.91% hits | AID 1259374; in the data active = inhibition above about 50%;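 also: 0% = vehicle wells with protein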
Target sequence (O75030 whole entry, looked up): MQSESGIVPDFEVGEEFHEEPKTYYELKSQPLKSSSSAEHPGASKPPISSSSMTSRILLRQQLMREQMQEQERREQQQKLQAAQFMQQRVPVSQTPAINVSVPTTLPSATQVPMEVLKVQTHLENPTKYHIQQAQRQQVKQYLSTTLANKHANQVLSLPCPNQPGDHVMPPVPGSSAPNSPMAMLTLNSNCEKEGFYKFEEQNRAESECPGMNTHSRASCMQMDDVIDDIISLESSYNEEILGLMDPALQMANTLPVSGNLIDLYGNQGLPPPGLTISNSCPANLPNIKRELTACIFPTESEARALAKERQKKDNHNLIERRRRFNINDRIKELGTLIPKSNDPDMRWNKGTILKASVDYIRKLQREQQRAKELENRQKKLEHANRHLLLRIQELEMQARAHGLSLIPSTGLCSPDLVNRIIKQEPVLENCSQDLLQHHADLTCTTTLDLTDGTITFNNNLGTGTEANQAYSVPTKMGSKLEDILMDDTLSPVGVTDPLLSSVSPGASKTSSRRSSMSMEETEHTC
FBW7 activator: human FBW7 E3 ligase activation, primary screen; Q969H0; AlphaScreen FBW7–phospho-cyclin E peptide binding, activator screen; normalized activity (activation), % at 26.1 µM; 650,000 compounds, 0.13% hits; AID 1259310; in the data active = normalized activity above about 1.9%;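 also: purified mutant Fbw7 with reduced substrate affinity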
Numbers without * were called inactive; . = not tested or not shown. Compounds with a hit are over-represented: about 3.4% of the library has one in this group of screens.

SMILES	GPR151 activ	TEAD-YAP block	MITF primary	FBW7 activator
OCC1CCCN1c1cc(NCCc2ccc(O)cc2)ncn1 (centres undefined)	-1	48*	10	0
CCc1ccc(OCC(=O)Nc2nccs2)c(Br)c1	-8	95*	9	0
COc1ccc2c(c1)CC(c1nc3cc(-c4ccncc4)ccc3c(=O)[nH]1)CO2 (centres undefined)	1	-2	19	0
COc1ccc(CN2CCNC(=O)C2CC(=O)O)c(F)c1 (centres undefined)	0	3	9	0
O=C(NCCO)c1ccnc(N2CCN(c3ccccn3)CC2)c1	1	-8	9	0
CN1CCN(CCOCCOc2ccc(Br)cc2Cl)CC1	1	15	49	0
Cc1cc2cc3c(cc2c(C)n1)c1ccccc1n3C	-1	63*	-8	0
COc1ccc(C(C#N)N2CCCCCC2)cc1OC (centres undefined)	-1	-1	14	2.0*
CCOC(=O)c1[nH]c(C)c(CNc2cc(OC)ccc2OC)c1C	0	50*	12	0
Cc1ccc(S(=O)(=O)Nc2ccccc2C(=O)Nc2ccc([N+](=O)[O-])cc2)cc1	1	63*	19	0
O=C(Nc1ccc([N+](=O)[O-])cc1)c1cccc(S(=O)(=O)Nc2cccc(F)c2)c1	0	33*	-11	0
O=c1c(-c2ccc3c(c2)OCCCO3)coc2cc(O)ccc12	-3	75*	-1	0
CCCOc1ccc(S(=O)(=O)Nc2ccc3c(c2)N(C(=O)CC)CCC3)cc1	3	58*	-3	0
CC(C)(O)CNC(=O)c1ccc(Cl)cc1	0	-5	-16	0
Cc1nnc(SCC(=O)N2CCC(c3noc4ccc(F)cc34)CC2)s1	1	37*	-2	0
COc1ccc(C(c2nnnn2C(C)C)N2CCN(c3ccccc3OC)CC2)cc1 (centres undefined)	-1	-5	3	0
CCOc1ccc2[nH]c(=O)c(CN(CCCO)S(=O)(=O)c3ccccc3F)cc2c1	2	15	0	0
c1cc(-n2cnc3c(Nc4ccc(N5CCOCC5)cc4)nc(N4CCC(N5CCOCC5)CC4)nc32)cs1	-3	37*	8	0
CCCN1C(=O)C(O)(CC(=O)c2ccccc2O)c2cc(Br)ccc21 (centres undefined)	1	38*	0	0
COc1ccc(C2(C(=O)N3CCCC3)CCCC2)cc1OC	-1	-5	-11	0
COC(CNC(=O)C(=O)NCC1OCCN1S(=O)(=O)c1cccs1)OC (centres undefined)	-2	-7	7	1
COc1ccc2c(c1)c(=O)oc1cc(OCC(=O)O)ccc12	1	2	4	0
Cc1ccc(OC(=O)c2nc(S(C)(=O)=O)ncc2Cl)cc1C	-1	48*	9	0
COc1ccccc1NS(=O)(=O)c1cccc(C(=O)Nc2ccc([N+](=O)[O-])cc2)c1	0	21	1	0
CC(C)CCNC(=O)CC1(CC2=NS(=O)(=O)c3ccccc3N2)CCCC1	0	7	8	1
SMILES	GPR151 activ	TEAD-YAP block	MITF primary	FBW7 activator
FC(F)(F)c1ccccc1CN1CCC(N2CCCCC2)CC1	1	19	-6	0
CC(C)(C)c1ncn(-c2ccc(Nc3nccc(-c4cncc(N5CCOCC5)c4)n3)cc2)n1	4	74*	-12	0
Cc1ccc(NC(=O)c2cc(F)ccc2[N+](=O)[O-])cc1	0	52*	0	0
Cc1ccc(-c2nnc(N)s2)cc1	-2	-8	-14	0
O=C1CC(N2CCN(Cc3ccccc3)CC2)C(=O)N1c1ccc(I)cc1 (centres undefined)	0	1	-11	0
O=c1oc(-c2ccccc2F)nc2sc3c(c12)CCCC3	0	0	8	0
COc1ccc(C(=O)OCC(=O)c2cc(C)n(CC(F)(F)F)c2C)cc1[N+](=O)[O-]	0	9	-6	0
COc1ccc(-n2cc(-c3ccccc3)c3c(NCCC(c4ccccc4)c4ccccc4)ncnc32)cc1	2	-7	-21	0
COc1ccc(N=C(NN)c2ccc3ccccc3n2)cc1	1	91*	3	0
c1cc2c(cc1CN1CCCCC1)OCO2	1	0	1	0
Cc1ccccc1C(=O)N/N=C/c1ccccc1Cl	-1	-58	0	0
COc1ccc(OC)c(-n2c(=S)[nH]c3cc(C(=O)Nc4ccc(F)c(Cl)c4)ccc3c2=O)c1	2	-4	0	0
CCOCC(=O)Nc1cc([N+](=O)[O-])ccc1OC	1	4	8	0
c1ccc(Nc2nc(Nc3nccc4ccccc34)nc3c2ncn3-c2ccsc2)cc1	-1	-10	3	0
O=[N+]([O-])c1cccc(Cl)c1CSc1nnnn1-c1cccc2ccccc12	0	4	14	0
CN(C)S(=O)(=O)Nc1ccc(N2CCC(NCCc3ccncc3)CC2)cc1	0	2	7	0
COc1ccc(N(/C=C2\Sc3ccccc3C2=O)C(=O)c2cccc(Cl)c2)cc1	-9	51*	11	0
COc1cc(/C=C2\SC(=S)N(C(C)C(=O)O)C2=O)cc(OC)c1OC (centres undefined)	0	10	-2	0
CCOc1ccc(NC(=O)c2ccc(F)c(S(=O)(=O)N3CCCC3)c2)cc1	0	37*	28	0
CCCCC/C=C/C=C1/C(=O)C=C[C@@H]1C/C=C\CCCC(=O)O	0	.	35	.
CC(C)(C)OC(=O)N1CCC(Nc2ccnc(Cl)n2)CC1	1	35*	5	0
c1ccc2c(c1)CC1(CCCC1)N=C2CC1=NC2(CCCC2)Cc2ccccc21	1	-5	-4	0
CC(C)NC(=O)N1CCC(c2nnc(C(C)C)o2)CC1	-1	-4	-9	0
CC1C(C#N)(C#N)C(C#N)=C(N)C1(Cl)[N+](=O)[O-] (centres undefined)	1	7	7	1
O=c1c(CN2CCN(c3cccc(C(F)(F)F)c3)CC2)coc2ccccc12	0	62*	35	0
SMILES	GPR151 activ	TEAD-YAP block	MITF primary	FBW7 activator
CCOc1cc(C(=O)Nc2sc(C)c(CC)c2C(N)=O)cc(OCC)c1OCC	-1	-2	7	0
CN(C)c1ccc(-c2nc3cc(N)ccc3o2)cc1	-8	79*	13	1
Cc1ncn(-c2ccc(Nc3nccc(-c4ccc(N5CCCC(O)C5)c(C#N)c4)n3)cc2)n1 (centres undefined)	2	35*	-6	0
CCCC(=O)Nc1sc2c(c1C(N)=O)CCN(C(=O)OCC)C2	-1	51*	1	0
O=C(Nc1ccc(C23CC4CC(CC(C4)C2)C3)cc1)c1cc([N+](=O)[O-])ccc1Cl	0	30	12	0
CCC(C)C1N=C2c3ccccc3N=C(SCC(=O)c3ccc(O)c(O)c3)N2C1=O (centres undefined)	0	0	61*	0
Oc1ccc(CCNc2nc(Nc3ccccn3)nc3c2ncn3-c2ccccc2)cc1	1	34*	-9	0
CC1(C)Oc2ccc3ccc(=O)oc3c2C/C1=N\Nc1ccccc1	-1	49*	2	1
COc1ccc(C2=N/C(=C\c3ccc([N+](=O)[O-])cc3)C(=O)O2)cc1[N+](=O)[O-]	-2	1	22	0
c1cc(-c2ccc3cnc(Nc4ccc(-n5cnc(N6CCOCC6)n5)cc4)nc3c2)[nH]n1	0	11	-6	13*
